# Measured values as given in PubChem BioAssay AID618 (Sanford-Burnham Center for Chemical Genomics, 2007).
# Among all 87,000 compounds or so, about 540 (0.62%) were called active. Where a call stands in place of a potency, no number is given. No rule for the calls is given here. This excerpt belongs to a sample that is enriched for actives. Potency and affinity values are given separately.
# Assay: inhibitors of MT1-MMP promoter transcription, cell-based, luciferase reporter, luminescence (AID 618);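 also: actives suppress MT1-MMP promoter-driven transcription so potencies describe inhibitors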
# Conditions: MT1-MMP promoter luciferase reporter cells
row,SMILES,outcome
1,CCCn1c(C)cc(-c2csc(N)n2)c1C,inactive
2,COc1ccc(-c2cc3nc4c(c(=O)n3[nH]2)CCC4)cc1,inactive
3,Brc1ccc(-c2ncc(-c3ccccc3)cn2)cc1,inactive
4,Cc1c(C(=O)OCC(C)C)[nH]c2c1C(=O)CC(c1cccs1)C2 (stereo not drawn),inactive
5,CC(=O)C1=C(O)C(=O)N(Cc2ccccc2)C1c1cccs1 (stereo not drawn),inactive
6,CCN1CCN(/C=N/c2nc3c(s2)CCCC3)CC1,active
7,Cc1cc(C(=O)Cn2nnc(-c3ccc(Cl)cc3)n2)c(C)n1CC1CCCO1 (stereo not drawn),inactive
8,O=C(CN1C(=O)C2C3C=CC(C3)C2C1=O)Nc1nc2ccccc2[nH]1 (stereo not drawn),inactive
9,CCC1=Nc2cc(C(=O)NCCCOC(C)C)ccc2Sc2ccccc21,inactive
10,O=C(/C=C/Nc1ccc(F)cc1)c1ccco1,inactive
11,CCCC/C(O)=C1\C(=O)CC(C)(C)CC1=Nc1ccccc1OC,inactive
12,COC(=O)c1ccc(CSc2nnc(SCc3ccc(C(=O)OC)o3)s2)o1,inactive
13,O=C(CSc1nc2ccccc2[nH]1)Nc1cc(C(F)(F)F)ccc1N1CCOCC1,inactive
14,Nc1nonc1C(=Nc1ccccc1)NO,inactive
15,C=CCn1c(SCC(=C)C)nc2c1c(=O)[nH]c(=O)n2C,inactive
16,Cc1c(C(=O)N2CCN(S(C)(=O)=O)CC2)oc2ccccc12,inactive
17,O=C(Nc1ccon1)c1cc2c(s1)CCCCCC2,inactive
18,CC(C)(C)c1cc(NCCCn2ccnc2)n2ncc(-c3ccc(Cl)cc3)c2n1,inactive
19,CC(C)(C)c1ccc(S(=O)(=O)NCc2ccc(C(=O)N3CCCC3)cc2)cc1,inactive
20,COc1ccc(C(=O)Nc2ccc(C)cn2)c(OC)c1,active
21,CCOc1cc(/C=N/n2cnnc2)ccc1O,inactive
22,CC(=O)Nc1sc2c(c1C(N)=O)CCC2,inactive
23,COc1cc(OC)cc(-c2nc3ccccc3s2)c1,inactive
24,Cc1ccc(C2/C(=C(\O)c3ccc4c(c3)OCCO4)C(=O)C(=O)N2CCCN(C)C)o1 (stereo not drawn),inactive

row,SMILES,outcome
1,O=C(Nc1ccc2c(c1)OCO2)C(c1ccccc1)N1CCN(C(=O)c2ccco2)CC1 (stereo not drawn),inactive
2,Cc1nc2c(ccc3nc(NC(=O)c4ccc5c(c4)OCCO5)sc32)s1,active
3,COc1ccc2nc(NC(=O)c3cc(C)oc3C)sc2c1,inactive
4,COc1cc(OC)cc(-c2nc3cc(C)ccc3o2)c1,inactive
5,CCOC(=O)c1c(NC(=O)CCl)sc(C(=O)N(CC)CC)c1C,active
6,COc1ccc(NC(=O)/C(Cl)=C(/Cl)S(=O)(=O)Cc2ccccc2)cn1,active
7,COc1cccc(-c2cc(C(F)(F)F)n3nc(N)nc3n2)c1,inactive
8,COc1ccc(-n2nnnc2S(=O)(=O)Cc2ccc(C(=O)O)cc2)cc1,inactive
9,CS(=O)(=O)N(Cc1ccccc1)c1ccccc1C(=O)N1CCN(c2ccccc2)CC1,inactive
10,CC(C)Cn1c(N)c(S(=O)(=O)c2cccs2)c2nc3ccccc3nc21,inactive
11,CN(C)c1ccc(C(=O)C(O)c2ccccc2)cc1 (stereo not drawn),inactive
12,Cc1onc(-c2ccccc2)c1C(=O)Nc1cc(C(F)(F)F)ccc1N1CCOCC1,active
13,CCCCCSc1nc2c(cnn2-c2ccccc2)c(=O)[nH]1,inactive
14,COc1ccc(-c2noc(-c3ccccc3-c3ccccc3)n2)cc1,inactive
15,Cc1nn2cc(-c3ccc(Cl)cc3)nc2s1,active
16,C=CCn1c(C)cc(C(=O)CSc2n[nH]c(N)n2)c1C,inactive
17,Cc1ncsc1C(=O)Nc1nc2c(s1)CC(C)CC2 (stereo not drawn),inactive
18,c1nc(N2CCOCC2)c2[nH]cnc2n1,inactive
19,C=CCOC(=O)c1[nH]c2c(c1C)C(=O)CC(c1ccco1)C2 (stereo not drawn),active
20,O=C(NCCCN1CCOCC1)c1ccccc1,inactive
21,CCCCCn1c(=O)[nH]c2cc(C(=O)N3CCN(CC)CC3)ccc2c1=O,inactive
22,O=c1cc(CSc2nnnn2-c2ccccc2)nc2nc[nH]n12,inactive
23,CCOc1ccc(Br)cc1S(=O)(=O)Nc1ccccc1N1CCOCC1,inactive
24,Cc1ccc(NC(=O)CS(=O)CC(=O)N(c2ccc(C)cc2)C(C)C(=O)NC2CCCCC2)cc1 (stereo not drawn),inactive

row,SMILES,outcome
1,COCc1nnc(NC(=O)c2sc3ccccc3c2Cl)s1,inactive
2,Cn1c(=NC(=O)CN2C(=O)C3CC=CCC3C2=O)sc2ccccc21 (stereo not drawn),inactive
3,O=c1c2ccccc2ncn1Cc1nc2ccccc2s1,inactive
4,COC(=O)c1sc(NC(=O)c2ccc(OC)cc2OC)nc1C,active
5,CCCCOc1ccc(Br)cc1/C(C)=N/NC1=NCCN1,inactive
6,Cc1ccc(C(=O)N2CCN(c3cccc(Cl)c3)CC2)cc1C,inactive
7,Cc1ccc(N(C(C)C(=O)N2CCC(C)CC2)S(C)(=O)=O)cc1C (stereo not drawn),inactive
8,Cn1c(-c2ccccc2)cnc1SCC(N)=O,inactive
9,COc1ccc(-c2nnc3ccc(SCC(=O)N4CCCC4)nn23)cc1,inactive
10,COc1ccc(C(c2sc3nc(C)nn3c2O)N2CC(C)OC(C)C2)cc1OC (stereo not drawn),inactive
11,COc1cccc(-c2cc(C(=O)N3CCCCCC3)no2)c1,inactive
12,c1cc(-c2noc(-c3ccc4c(c3)OCO4)n2)ccn1,inactive
13,COc1cccc(-c2nc(-c3ccccn3)no2)c1OC,inactive
14,Cc1ccc2nc(N/N=C\c3ccc([N+](=O)[O-])o3)nc(-c3ccccc3)c2c1,inactive
15,CCOC(=O)N1CCN(C(=O)c2ccccc2Oc2ccccc2)CC1,inactive
16,CCOC(=O)N1CCN(C(=O)CN(c2cccc(C(F)(F)F)c2)S(C)(=O)=O)CC1,inactive
17,CC(=O)N=c1sc2ccccc2n1C,inactive
18,CCOc1nc(NC2CCCCC2)nc(NC(C)(C)C)n1,inactive
19,Cc1nc2ccc3nc(NC(=O)C4COc5ccccc5O4)sc3c2s1 (stereo not drawn),inactive
20,Cc1ccc(OCC(=O)Nc2cccc(O)c2)cc1C,inactive
21,CC(=O)Nc1cc2nn(-c3ccccc3)nc2cc1Cl,inactive
22,CCn1c(COc2cccc(C)c2)nnc1SCC(=O)Nc1cccc(C(=O)OC)c1,inactive
23,O=C(c1cccc(Cl)c1)N1CCN(c2ccccn2)CC1,inactive
24,CCc1nn2cc(-c3ccccc3)nc2s1,active

row,SMILES,outcome
1,COC(=O)Cc1ccc(NC(=O)c2ccc(C)c(C)c2)cc1,inactive
2,Cc1cccc(NC(=O)CSc2nnc(-c3ccccc3C)o2)c1,inactive
3,CCOC(=O)C1CCN(Cc2ccc(F)cc2F)CC1,inactive
4,COC(=O)c1ccccc1NC(=O)Cn1c(=O)oc2ccc(Cl)cc21,inactive
5,Cc1ccc2c(c1)c(=O)c1c3n2CCN(C(=O)CCl)C3CC1 (stereo not drawn),active
6,CC(C)(C)n1nnnc1CN(Cc1ccco1)Cc1cc2cc3c(cc2[nH]c1=O)OCO3,inactive
7,O=C1CCC([N+](=O)[O-])C(c2ccccc2Cl)N1 (stereo not drawn),inactive
8,Clc1ccc(-c2nc(-c3ccccn3)no2)cc1Cl,inactive
9,CCOC(=O)c1ccc(NC(=O)CN2CCN(CCN=CC3=C(O)CC(C)(C)CC3=O)CC2)cc1,inactive
10,C=C(c1ccc(OC)cc1)c1ccc(OC)cc1,inactive
11,O=C(Nc1ccc(NC(=O)C2CCCCC2)nc1)c1ccco1,inactive
12,CCCCOc1ccc(CN2CCC(O)CC2)cc1,inactive
13,Cc1[nH]c2ccccc2c1/C=N/n1cnnc1,inactive
14,COc1ccc(-c2cc(N)n(S(=O)(=O)c3c(F)c(F)c(F)c(F)c3F)n2)cc1OC,active
15,COc1ccc(NS(=O)(=O)Cc2ccccc2Cl)cn1,inactive
16,CCOC(=O)C1=C(C)N(Cc2ccccc2)C(=O)NC1c1ccc(OC)cc1 (stereo not drawn),inactive
17,Cc1c(NC(=O)c2ccc(=O)oc2)c(=O)n(-c2ccccc2)n1C,inactive
18,Cc1ccccc1-c1nc2cc(N)ccc2o1,inactive
19,COc1ccc(-c2nc(-c3ccc(Br)cc3)no2)c(OC)c1,inactive
20,COc1ccc(OC)c(NC(=O)C2CCCN2C(=O)OCc2ccccc2)c1 (stereo not drawn),inactive
21,Cc1cc(=O)n2nc(N3CCC(C(=O)NCc4cccnc4)CC3)sc2n1,inactive
22,O=C(Cn1cnc2ccccc2c1=O)N1CCOCC1,inactive
23,CC1=[N+]([O-])C(N2CCOCC2)C(O)(c2ccccc2)C1 (stereo not drawn),inactive
24,COc1ccc(-c2c/c(=N\c3nc(-c4ccccc4)c(C)s3)c3ccccc3o2)cc1O,active

row,SMILES,outcome
1,O=C1c2ccccc2-c2nccnc21,inactive
2,c1ccc(-n2nnc3c(N4CCOCC4)ncnc32)cc1,active
3,O=C1CC(c2ccccc2)n2nc(NC(=O)c3cccs3)nc2N1 (stereo not drawn),inactive
4,CSc1nnc(-c2ccc(S(=O)(=O)N3CCOCC3)cc2)n1CC1CCCO1 (stereo not drawn),inactive
5,COc1ccc(CC(=O)Nc2cc(C)ccn2)cc1,inactive
6,Cc1cc(/C=N/n2cnnc2)c(C)n1-c1ccc(OCc2ccccc2F)cc1,inactive
7,CCCCOc1ccc(C(=O)Nc2cccc(C)n2)cc1,inactive
8,O=C(c1ccc2nc(N3CCCCC3)sc2c1)N1CCN(Cc2ccc3c(c2)OCO3)CC1,inactive
9,Cc1ccc(NC(=O)c2cc(C)on2)cc1,inactive
10,CCCCn1c(CCNC(=O)CCC)nc2ccccc21,inactive
11,NCc1ccc(-c2nc3ccccc3o2)cc1,inactive
12,c1ccc(-c2nnc(-c3ccccn3)nc2NC2CCCCC2)cc1,active
13,COc1ccc(C2C(=O)c3ccccc3C2=O)c(OC)c1,inactive
14,CC(C)(C)c1ccc(OCc2nc(-c3ccccn3)no2)c(Br)c1,inactive
15,Cc1cc(NC(=O)COC(=O)[C@H](Cc2c[nH]c3ccccc23)NC(=O)c2ccc(F)cc2)no1,inactive
16,COc1ccc(-n2c(Cc3cccn3C)nnc2SCC(=O)Nc2cccc(NC(C)=O)c2)cc1,inactive
17,Cc1ccc(CN(c2ccc(C(=O)NCc3ccccn3)cc2)S(C)(=O)=O)cc1,inactive
18,CC(C)NC(=O)c1ccccc1NC(=O)c1ccccc1N(C)S(C)(=O)=O,inactive
19,CC1(C)N(OCc2ccccc2)C(=O)C(=O)N(OCc2ccccc2)C1(C)C,inactive
20,Cc1cnc(NC(=O)c2cc3c(s2)CCCC3)s1,inactive
21,O=C(c1ccc2snnc2c1)N1CCOCC1,inactive
22,O=C(N1CCN(c2ccccn2)CC1)N1c2ccccc2Sc2ccccc21,active
